Results taken from PubChem BioAssay (NCI).
Compounds without any hit were thinned out: in the full panel of roughly 83,000, 20% have a hit.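 96-well plates, one dose, 48 hours. Percent growth reported; active if below 10.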 Activity calls are given as the source filed them.

Assays:
Test in all cases: NCI-60 one-dose screen, 48 h (100 = growth as untreated, 0 = no growth, -100 = all killed)
Conditions in all cases: 10 µM unless noted
RPMI-8226 leukemia = system: RPMI-8226 leukemia
OVCAR-8 ovarian = system: OVCAR-8 ovarian
OVCAR-5 ovarian = system: OVCAR-5 ovarian
OVCAR-4 ovarian = system: OVCAR-4 ovarian
SK-OV-3 ovarian = system: SK-OV-3 ovarian
OVCAR-3 ovarian = system: OVCAR-3 ovarian
HS 578T breast = system: HS 578T breast
NCI/ADR-RES ovarian = system: NCI/ADR-RES ovarian
T-47D breast = system: T-47D breast
MDA-MB-435 melanoma = system: MDA-MB-435 melanoma
SW-620 colon = system: SW-620 colon
MCF7 breast = system: MCF7 breast
HCT-116 colon = system: HCT-116 colon
HCC-2998 colon = system: HCC-2998 colon
KM12 colon = system: KM12 colon
BT-549 breast = system: BT-549 breast
IGROV1 ovarian = system: IGROV1 ovarian

Measured: growth

CC(C)CC(NC(=O)CN(Cc1ccccc1)S(C)(=O)=O)C(=O)O (stereo not given)
inactive: RPMI-8226 leukemia 102% | OVCAR-8 ovarian 100% | OVCAR-5 ovarian 94% | OVCAR-4 ovarian 104% | SK-OV-3 ovarian 90.9% | OVCAR-3 ovarian 96.6% | HS 578T breast 91.6% | NCI/ADR-RES ovarian 98.9% | T-47D breast 82% | MDA-MB-435 melanoma 94.2% | SW-620 colon 108% | MCF7 breast 90.5% | HCT-116 colon 100% | HCC-2998 colon 95% | KM12 colon 98.6%

COc1cccc2c1C(=O)c1c(O)c3c(c(O)c1C2=O)CC(O)(/C(C)=N/NC(=O)CCCCC(=O)N/N=C(\C)C1(O)Cc2c(O)c4c(c(O)c2C(OC2CC(N)C(O)C(C)O2)C1)C(=O)c1c(OC)cccc1C4=O)CC3OC1CC(N)C(O)C(C)O1 (stereo not given)
inactive: NCI/ADR-RES ovarian 75.6% [5 µM]
active: RPMI-8226 leukemia -66% [5 µM] | OVCAR-8 ovarian 5% [5 µM] | OVCAR-5 ovarian 7.09% [5 µM] | OVCAR-4 ovarian -9.94% [5 µM] | SK-OV-3 ovarian -7% [5 µM] | OVCAR-3 ovarian -37.2% [5 µM] | HS 578T breast -40.4% [5 µM] | BT-549 breast -21.6% [5 µM] | MDA-MB-435 melanoma -87.6% [5 µM] | SW-620 colon -32.3% [5 µM] | MCF7 breast 2.23% [5 µM] | HCC-2998 colon -53.9% [5 µM] | KM12 colon -21.6% [5 µM]

c1ccc2c(c1)nc(CN1CCOCC1)n1cc(N3CCCC3)nc21
inactive: RPMI-8226 leukemia 62.6% | OVCAR-8 ovarian 94.5% | OVCAR-5 ovarian 92.9% | OVCAR-4 ovarian 111% | SK-OV-3 ovarian 89.8% | OVCAR-3 ovarian 110% | NCI/ADR-RES ovarian 99% | T-47D breast 95.6% | BT-549 breast 100% | MDA-MB-435 melanoma 106% | SW-620 colon 99.7% | MCF7 breast 96.5% | HCT-116 colon 93.5% | HCC-2998 colon 99.8% | KM12 colon 99.1%

N#Cc1c2c(nn(-c3ccccc3)c1=O)C(O)=C([N+](=O)[O-])C(c1ccccc1)C2 (stereo not given)
active: RPMI-8226 leukemia -6.06%
inactive: OVCAR-8 ovarian 81.6% | OVCAR-5 ovarian 110% | OVCAR-4 ovarian 73.8% | IGROV1 ovarian 50.6% | OVCAR-3 ovarian 76.4% | HS 578T breast 91% | NCI/ADR-RES ovarian 93.5% | T-47D breast 35.1% | BT-549 breast 91.9% | MDA-MB-435 melanoma 83.1% | SW-620 colon 80.6% | MCF7 breast 24.4% | HCT-116 colon 58.6% | HCC-2998 colon 101% | KM12 colon 35.7%

O=[N+]([O-])c1ccc(N2c3ccncc3Sc3ccncc32)cc1
inactive: RPMI-8226 leukemia 93.5% | OVCAR-8 ovarian 87% | OVCAR-5 ovarian 118% | OVCAR-4 ovarian 109% | SK-OV-3 ovarian 116% | OVCAR-3 ovarian 94.2% | HS 578T breast 104% | T-47D breast 97.4% | BT-549 breast 114% | SW-620 colon 103% | MCF7 breast 101% | HCT-116 colon 91.6% | HCC-2998 colon 110% | KM12 colon 93.5%

COc1ccc(-c2nc3sccn3c2-c2cc(-c3cc(OC)c(OC)c(OC)c3)on2)cc1
inactive: RPMI-8226 leukemia 41.5% | OVCAR-8 ovarian 94.6% | OVCAR-5 ovarian 124% | OVCAR-4 ovarian 84.4% | SK-OV-3 ovarian 92.2% | OVCAR-3 ovarian 76% | HS 578T breast 92.5% | NCI/ADR-RES ovarian 87.5% | MDA-MB-435 melanoma 102% | SW-620 colon 105% | MCF7 breast 88.5% | HCT-116 colon 85.5% | HCC-2998 colon 98.2% | KM12 colon 90.5%

O=c1[nH][n+](-c2ccc(Cl)cc2)no1
inactive: RPMI-8226 leukemia 79.2% | OVCAR-8 ovarian 69.9% | OVCAR-5 ovarian 77% | SK-OV-3 ovarian 86.8% | IGROV1 ovarian 70.5% | OVCAR-3 ovarian 86.8% | HS 578T breast 98.5% | T-47D breast 26.9% | BT-549 breast 91.8% | MDA-MB-435 melanoma 30.8% | SW-620 colon 40.8% | MCF7 breast 58.4% | HCT-116 colon 84.5% | HCC-2998 colon 32.4% | KM12 colon 31.3%

COc1ccc(NC(=O)CSc2nc(C)c(C(C)=O)n2-c2ccc([N+](=O)[O-])cc2)cc1
inactive: RPMI-8226 leukemia 102% | OVCAR-8 ovarian 96.4% | OVCAR-5 ovarian 89.8% | OVCAR-4 ovarian 102% | IGROV1 ovarian 95.8% | OVCAR-3 ovarian 119% | HS 578T breast 94.9% | NCI/ADR-RES ovarian 86% | T-47D breast 87.8% | BT-549 breast 91.5% | MDA-MB-435 melanoma 93.2% | SW-620 colon 96.6% | MCF7 breast 93.9% | HCT-116 colon 86.5% | HCC-2998 colon 105% | KM12 colon 107%

COc1ccc2c(c1)C(=O)/C(=C/c1cccc(OCC(=O)Nc3nc(C)c(C)s3)c1)O2
active: RPMI-8226 leukemia -63.3% | OVCAR-8 ovarian 4.69% | OVCAR-5 ovarian -77.3% | OVCAR-4 ovarian -66.7% | OVCAR-3 ovarian -58.9% | HS 578T breast 5.38% | NCI/ADR-RES ovarian -59% | T-47D breast -6.43% | BT-549 breast -81.9% | SW-620 colon -76.9% | HCT-116 colon -96.5% | KM12 colon 9.4%
inactive: SK-OV-3 ovarian 46.1% | MDA-MB-435 melanoma 15.3% | MCF7 breast 40.5%

Cn1c(I)c(C#C[Si](C)(C)C)c(=O)n(C(=O)c2ccccc2)c1=O
inactive: OVCAR-5 ovarian 60.9% | OVCAR-4 ovarian 39.5% | SK-OV-3 ovarian 101% | OVCAR-3 ovarian 14.2% | HS 578T breast 41% | NCI/ADR-RES ovarian 88.1% | T-47D breast 17.8% | BT-549 breast 42.8% | MDA-MB-435 melanoma 53.9% | KM12 colon 57.3%
active: RPMI-8226 leukemia -9.86% | OVCAR-8 ovarian -20.6% | SW-620 colon -83.4% | MCF7 breast -18.9% | HCT-116 colon -61.6% | HCC-2998 colon 0.121%
